Test [1] has as its target Retinoic acid receptor RXR-alpha (Homo sapiens) (UniProt P19793). Put plainly: qHTS assay to identify small molecule agonists of the RXR signaling pathway (AID 1159527; calls by dose curve; note: nearly all actives have a fitted effect of over 35% in size). The method in brief: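 qHTS of the Tox21 10K library in GeneBLAzer RXR-alpha HEK 293T cells carrying a beta-lactamase reporter […]; 16 hr treatment, 9-cis retinoic acid as agonist control, FRET read-out.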
Background: qHTS replaces the single test concentration by a dilution series.

A short description of test [2]: qHTS assay to identify small molecule antagonists of the retinoid acid receptor (RAR) signaling pathway - cell viability counter screen (AID 1159551). Note: nearly all actives have a fitted effect of over 35% in size. The procedure, abridged: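 Retinol-stimulated (1 uM final) C3RL4 cells, compound 6 h, 37 C; readout CellTiter-Glo luminescence (ATP) after 30 min RT incubation.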
Test [3] can be described thus: qHTS assay to identify small molecule agonists of the retinoic acid receptor (RAR) signaling pathway (AID 1159553). The procedure, abridged:
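Reporter readout comes from luciferase under RARE control in C3RL4 cells; compound exposure lasts 6 hr at 37 C in 5% CO2, and luminescence is recorded following a 30 min room-temperature incubation with reagent.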

A short description of test [4]: qHTS assay to identify small molecule antagonists of the estrogen related receptor (ERR) signaling pathway from Tox21 library - cell viability counter screen (AID 1224834). Note: nearly all actives have a fitted effect of over 30% in size. The procedure, abridged: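 After 17.5 h of compound exposure at 37 C, ERR cells are incubated with CellTiter-Fluor for 30 min and fluorescence intensity serves as the viability measure.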
Test [5] addresses Luciferin 4-monooxygenase (Photinus pyralis) (UniProt P08659). Put plainly: qHTS assay to identify small molecule inhibitors of firefly luciferase (AID 1224835). Note: nearly all actives have a fitted effect of over 25% in size. Note: potency is the fitted concentration of half-maximal effect. The procedure, abridged: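 Inhibition of purified Photinus luciferase is measured by luminescence. Substrate levels (D-luciferin, ATP) sit at their KM values. Each compound is tested in a concentration series.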
Test [6] can be described thus: qHTS assay to identify small molecule agonists of the constitutive androstane receptor (CAR) signaling pathway - cell viability counter screen (AID 1224836). Note: series mostly up to about 92 µM; nearly all actives have a fitted effect of over 45% in size. The procedure, abridged: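 Counter screen multiplexed with the CAR reporter readout: HepG2 cells co-transfected with hCAR and the CYP2B6-2.2kb construct receive a 15-concentration compound series and 0.75 uM PK11195 (final), then CellTiter-Fluor fluorescence is read after 23 h.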

The nature of test [7]: qHTS assay to identify small molecule antagonists of the constitutive androstane receptor (CAR) signaling pathway - cell viability counter screen (AID 1224837). Note: series mostly up to about 92 µM; nearly all actives have a fitted effect of over 45% in size. The method in brief: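 Counter screen run in HepG2-CYP2B6-hCAR cells: 4 hr settle, compound titration (15 concentrations) with 50 nM CITCO, 23 hr at 37 C/5% CO2, CellTiter-Fluor fluorescence.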
Test [8] deals with Nuclear receptor subfamily 1 group I member 3 (Homo sapiens) (UniProt Q14994). Nature of the test: qHTS assay to identify small molecule antagonists of the constitutive androstane receptor (CAR) signaling pathway (AID 1224838).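 Note: HepG2 cells stably expressing hCAR with CYP2B6 luciferase reporter stimulated by CITCO; nearly all actives have a fitted effect of over 40% in size.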 The procedure, abridged: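 Cell line: HepG2 double-stable for hCAR and CYP2B6-2.2kb reporter. Agonist: CITCO, 50 nM final. Compounds: 15 concentrations, 24 h, 37 C. Detection: ONE-Glo luminescence.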

For test [9] the target is unchanged. Put plainly: qHTS assay to identify small molecule agonists of the constitutive androstane receptor (CAR) signaling pathway (AID 1224839). Note: series mostly up to about 92 µM; nearly all actives have a fitted effect of over 15% in size. The procedure, abridged:
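A 15-concentration quantitative screen uses HepG2 cells co-transfected stably with human CAR and CYP2B6-2.2kb reporter. Treatment lasts 24 h with 0.75 uM PK11195 final present; ONE-Glo luminescence is the signal.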

Test [10] in a line: qHTS assay to identify small molecule antagonists of the estrogen related receptor signaling pathway with the pleiotropic PPARgamma coactivator (PGC) from Tox21 10K library - cell viability counter screen (AID 1224840; active = well fitted cell-killing curve with a large enough effect in the repeat runs, not every such curve was filed as active; note: nearly all actives have a fitted effect of over 40% in size). The method in brief:
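Following seeding of 2,000 PGC/ERR cells/well and 6 hours' incubation, test compounds were delivered in DMSO. The plates then sat 17.5 hours at 37 C before a fluorogenic live-cell protease reagent (CellTiter-Fluor) was read after 30 min.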

Test [11] deals with Thyrotropin receptor (Homo sapiens) (UniProt P16473). Nature of the test: qHTS assay to identify small molecule agonists of the thyroid stimulating hormone receptor (TSHR) signaling pathway (AID 1224843; calls by dose curve; note: nearly all actives have a fitted effect of over 45% in size). The method in brief: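 HEK293 cells stably bearing the thyrotropin receptor were plated at 800 cells/well and challenged with compound (30 min, RT). Accumulated cAMP was quantified via cAMP-d2 competing for cryptate-tagged antibody.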

A short description of test [12]: qHTS assay to identify small molecule agonists of the hypoxia (HIF-1) signaling pathway - cell viability counter screen (AID 1224844; calls by dose curve; note: nearly all actives have a fitted effect of over 50% in size). The procedure, abridged: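 Cells (HRE-bla ME-180, 2,000 per well) sat 5 hrs at 37C, got compound for 17 hrs, were read for CCF4-AM FRET, and were finally lysed with CellTiter-Glo for a 30 min room-temperature luminescence read.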

Test [13] can be described thus: qHTS assay to identify small molecule agonists of H2AX (AID 1224845; active = well fitted activation curve with a large enough effect in the signal ratio in the repeat runs, not every such curve was filed as active; the % refers to the signal ratio). The procedure, abridged:
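Phospho-H2AX Ser139 measured by HTRF (ex 320 nm; em 665 and 620 nm) after 24 hr antibody incubation. Compounds, 15 concentrations, 0.76% DMSO, were applied to CHO-K1 cells for 3hr at 37C before lysis.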

The nature of test [14]: qHTS assay to identify small molecule agonists of H2AX - cell viability counter screen (AID 1224847; calls by dose curve; note: top concentration of the series differs between compounds; nearly all actives have a fitted effect of over 30% in size). The method in brief:
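We seed wild-type CHO-K1 cells overnight, treat them for 3 hr at 37C with compounds in 15-concentration series, and quantify remaining viability by CellTiter-Glo luminescence.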

Test [15] in a line: qHTS assay to identify small molecule antagonists of the retinoic acid receptor (RAR) signaling pathway (AID 1159552; note: nearly all actives have a fitted effect of over 50% in size). The method in brief: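 Quantitative HTS in C3RL4 RARE-luciferase reporter cells. Compounds were added with 1 uM (final) retinol; luminescence was read after 6 hr.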
Test [16] is described as follows: qHTS assay to identify small molecule agonists of the hypoxia (HIF-1) signaling pathway (AID 1224846; active = well fitted activation curve with a large enough effect in the signal ratio in the repeat runs, not every such curve was filed as active; the % refers to the signal ratio). The method in brief: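 A low-serum medium (0.5% dialyzed FBS) holding 2,000 HRE-bla ME-180 cells per well is preincubated for 5 hrs, dosed with compounds by pintool, and kept a further 17 hrs at 37C, 5% CO2 before CCF4-AM FRET detection of beta-lactamase.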
The nature of test [17]: qHTS assay to identify small molecule agonists of the RXR signaling pathway - cell viability counter screen (AID 1159529). Note: series mostly up to about 77 µM; nearly all actives have a fitted effect of over 50% in size. The method in brief: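 Cell viability is measured by CellTiter-Glo luminescence, 30 min at room temperature, in wells already read for beta-lactamase. Engineered HEK 293T cells (RXR-alpha-UAS-bla) are dosed 16 hr at 37 C. Tetraoctyl ammonium bromide serves as positive control.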

The structures appear in SMILES notation. Records with an inconclusive call do not appear. Values without a mark were called inactive. Calls of active or inactive are those of the source. Unless noted, calls come from the whole dose curve; as a rule, active = well fitted curve in the direction sought with a large enough effect in the repeat runs; inconclusive = weak or mixed curves; inactive = no such curve, though single readings can be large; an effect the other way counts as inactive or inconclusive.

Sequence of Retinoic acid receptor RXR-alpha (Homo sapiens) (P19793 whole entry, looked up): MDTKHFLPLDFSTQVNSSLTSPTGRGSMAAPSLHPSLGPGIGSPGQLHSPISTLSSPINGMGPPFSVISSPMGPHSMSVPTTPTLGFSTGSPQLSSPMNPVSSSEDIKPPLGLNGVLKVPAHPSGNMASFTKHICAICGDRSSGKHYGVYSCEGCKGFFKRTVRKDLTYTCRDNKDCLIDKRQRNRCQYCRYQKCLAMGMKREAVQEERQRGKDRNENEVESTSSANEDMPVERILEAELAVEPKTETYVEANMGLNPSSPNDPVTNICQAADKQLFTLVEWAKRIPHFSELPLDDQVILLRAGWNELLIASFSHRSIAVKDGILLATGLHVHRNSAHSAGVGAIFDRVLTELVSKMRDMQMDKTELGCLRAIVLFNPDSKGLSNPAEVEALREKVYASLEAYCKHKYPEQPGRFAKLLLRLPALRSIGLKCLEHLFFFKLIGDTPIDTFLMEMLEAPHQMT
Sequence of Thyrotropin receptor (Homo sapiens) (P16473 whole entry, looked up): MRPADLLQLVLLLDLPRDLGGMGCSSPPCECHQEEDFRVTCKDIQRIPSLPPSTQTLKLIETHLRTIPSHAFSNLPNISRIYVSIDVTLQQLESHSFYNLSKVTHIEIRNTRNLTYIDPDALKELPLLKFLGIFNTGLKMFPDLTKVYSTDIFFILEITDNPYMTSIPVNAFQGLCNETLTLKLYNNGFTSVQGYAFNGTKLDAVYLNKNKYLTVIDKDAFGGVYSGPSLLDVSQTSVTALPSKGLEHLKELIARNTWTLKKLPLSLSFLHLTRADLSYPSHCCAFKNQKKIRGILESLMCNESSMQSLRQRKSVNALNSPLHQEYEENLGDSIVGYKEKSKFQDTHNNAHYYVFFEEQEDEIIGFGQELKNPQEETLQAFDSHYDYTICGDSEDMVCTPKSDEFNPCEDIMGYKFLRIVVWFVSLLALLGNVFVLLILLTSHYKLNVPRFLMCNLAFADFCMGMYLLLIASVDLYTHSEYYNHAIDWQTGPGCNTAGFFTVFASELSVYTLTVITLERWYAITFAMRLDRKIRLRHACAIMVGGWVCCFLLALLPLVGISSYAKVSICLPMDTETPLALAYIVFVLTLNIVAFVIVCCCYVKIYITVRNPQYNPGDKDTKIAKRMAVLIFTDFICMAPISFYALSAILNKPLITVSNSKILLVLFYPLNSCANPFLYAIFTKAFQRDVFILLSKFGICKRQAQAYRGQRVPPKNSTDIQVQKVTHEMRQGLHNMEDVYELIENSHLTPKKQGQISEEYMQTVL
Sequence of Nuclear receptor subfamily 1 group I member 3 (Homo sapiens) (Q14994 whole entry, looked up): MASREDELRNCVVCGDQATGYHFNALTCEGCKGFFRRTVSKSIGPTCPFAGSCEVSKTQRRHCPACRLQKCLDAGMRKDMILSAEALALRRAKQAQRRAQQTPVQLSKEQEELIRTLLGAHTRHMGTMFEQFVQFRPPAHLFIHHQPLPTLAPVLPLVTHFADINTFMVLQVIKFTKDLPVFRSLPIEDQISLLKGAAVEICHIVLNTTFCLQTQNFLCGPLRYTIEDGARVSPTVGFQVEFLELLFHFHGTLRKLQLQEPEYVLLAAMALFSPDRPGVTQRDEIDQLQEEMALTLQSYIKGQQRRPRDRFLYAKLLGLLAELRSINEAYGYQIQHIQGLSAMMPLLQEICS
Sequence of Luciferin 4-monooxygenase (Photinus pyralis) (P08659 whole entry, looked up): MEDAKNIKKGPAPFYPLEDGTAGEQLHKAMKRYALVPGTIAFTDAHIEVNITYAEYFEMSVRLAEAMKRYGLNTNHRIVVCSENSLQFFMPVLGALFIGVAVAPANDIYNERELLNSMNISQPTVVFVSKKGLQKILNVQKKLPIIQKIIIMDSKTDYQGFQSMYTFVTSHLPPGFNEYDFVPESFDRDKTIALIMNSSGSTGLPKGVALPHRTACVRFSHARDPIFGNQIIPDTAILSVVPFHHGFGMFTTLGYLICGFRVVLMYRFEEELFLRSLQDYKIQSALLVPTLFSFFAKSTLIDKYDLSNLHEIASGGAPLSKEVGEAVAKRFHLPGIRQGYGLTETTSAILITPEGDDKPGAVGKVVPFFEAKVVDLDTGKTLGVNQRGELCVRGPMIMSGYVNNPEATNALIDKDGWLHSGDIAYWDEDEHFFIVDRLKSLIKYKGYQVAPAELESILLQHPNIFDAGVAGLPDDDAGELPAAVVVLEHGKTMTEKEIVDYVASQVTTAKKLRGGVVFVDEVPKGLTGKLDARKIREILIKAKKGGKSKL

As for `NCc1ccc(S(N)(=O)=O)cc1`, the Potency result in test [1], in [3], in test [5], in test [8] and in [9] was “inactive” each time. For the same compound, the result in [2], in test [4], in [6], in test [7], in [10] and in test [11] was inactive. Besides, the result in [12], in test [13] and in test [14] was inactive.

Turning to `CNCCS(=O)(=O)O`, the Potency entry in [1], in [8] and in test [9] was “inactive” each time. The call in test [2], in [15], in [6], in test [7], in test [10] and in test [11] was inactive. Besides, the compound was called inactive in test [12], in test [13], in [16] and in test [14].

In the case of `C=CCCCCCCCC`, the Potency entry in test [1], in test [3], in test [5], in [8] and in test [9] was “inactive” each time. Also, the compound was classed as inactive in [2], in test [15], in test [4], in [6], in test [7] and in test [10]. Moreover, the outcome in test [11], in [12], in test [13], in [16] and in test [14] was inactive.

Regarding `CC(=O)CCC1=C(C)CCCC1(C)C`, the outcome in [17], in test [2], in test [15], in test [4], in test [6] and in [7] was inactive. Besides, the compound was classed as inactive in test [10], in [11], in test [12], in test [13], in test [16] and in test [14]. Also, the Potency entry in test [3], in test [5], in [8] and in test [9] was “inactive” each time.

`C=CC(=O)OCC1CCCO1` (stereo not drawn): the Potency entry in [1], in [3], in test [5], in [8] and in [9] was “inactive” throughout. The result in [2], in test [15], in [4], in test [6], in [7] and in [10] was inactive. The compound was called inactive in test [11], in test [12], in test [13], in test [16] and in [14].

`O=C[O][Al]([O]C=O)[O]C=O`: the Potency result in test [1] and in [8] was “inactive” throughout. Further, the call in test [2], in [4], in [6], in test [7], in [10] and in test [11] was inactive. In addition, the call in [12], in test [16] and in [14] was inactive. For the same compound, in test [5], the Potency was 63.3 µM (active).

Take `C=CC(=O)CCCCC`: the Potency entry in [1], in test [5] and in test [8] was “inactive” throughout. In addition, the result in test [2], in test [6], in test [7], in test [10], in [11] and in test [12] was inactive. Further, the result in [13], in test [16] and in test [14] was inactive.

Regarding `C=CCOC(=O)CCCCCC`, the Potency result in [1], in [3], in test [5], in [8] and in test [9] was “inactive” each time. The result in test [2], in test [15], in test [4], in test [6], in [10] and in test [11] was inactive. The compound was classed as inactive in test [12], in test [13] and in [16].

As to `CCCC(=O)Nc1ccc(OCC(O)CNC(C)C)c(C(C)=O)c1` (stereo not drawn), the Potency entry in test [1], in test [3], in test [5], in test [8] and in test [9] was “inactive” in each case. Moreover, the outcome in test [2], in test [15], in test [4], in test [6], in test [7] and in [10] was inactive. The compound was classed as inactive in test [11], in [12], in test [13] and in test [14].

Values taken from PubChem BioAssay (Tox21).
